Bioassay records: PubChem, Sanford-Burnham Center for Chemical Genomics
Neddyl block – cullin neddylation inhibition; TR-FRET cullin neddylation, biochemical; inhibition, % at 25 µM; 360,000 compounds, 0.58% hits; in the data active = inhibition above about 36%
APOBEC3A inh – human APOBEC3A DNA deaminase inhibition; recombinant A3A, FAM/TAMRA ssDNA deamination fluorescence; inhibition, % at 20 µM; 330,000 compounds, 0.41% hits;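 active = at least 40% inhibition at 20 µM here, with at most 30% in a related deaminase screen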
PfGluPho inh – PfG6PD (Plasmodium falciparum) enzyme inhibition. 350,000 compounds, 0.78% hits. AID 504690. PfGluPho enzyme, NADPH resazurin-diaphorase fluorescence. inhibition, % at 20 µM;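 active = inhibition reaching at least a set limit at 20 µM in the primary screen, cut at about 59% in these data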
GC-B act – GC-B (human) receptor activation. 370,000 compounds, 0.11% hits. activation, % at 10 µM. HEK293-GC-B cells, CNP EC30, cGMP TR-FRET; 0% at EC30 CNP, 100% saturating CNP. P20594;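 active = activation at 10 µM reaching about 35% in either raw or pattern-adjusted values, limit read from the data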
A3G deaminase – inhibitors of human APOBEC3G DNA deaminase; AID 493012; recombinant A3G, ssDNA deamination FAM/TAMRA fluorescence; inhibition, % at 20 µM; Q9HC16; 330,000 compounds, 0.28% hits;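 active = inhibition of at least 40% at 20 µM, with no more than 30% in the related APOBEC3A deaminase screen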
GC-A act – GC-A (human) enzyme activation. HEK293 GC-A cells, cGMP TR-FRET, EC30 ANP; 0% at EC30 ANP, 100% saturating ANP. activation, % at 10 µM. 370,000 compounds, 0.14% hits; in the data active = activation above about 40%
Target sequence (P16066 whole entry, looked up): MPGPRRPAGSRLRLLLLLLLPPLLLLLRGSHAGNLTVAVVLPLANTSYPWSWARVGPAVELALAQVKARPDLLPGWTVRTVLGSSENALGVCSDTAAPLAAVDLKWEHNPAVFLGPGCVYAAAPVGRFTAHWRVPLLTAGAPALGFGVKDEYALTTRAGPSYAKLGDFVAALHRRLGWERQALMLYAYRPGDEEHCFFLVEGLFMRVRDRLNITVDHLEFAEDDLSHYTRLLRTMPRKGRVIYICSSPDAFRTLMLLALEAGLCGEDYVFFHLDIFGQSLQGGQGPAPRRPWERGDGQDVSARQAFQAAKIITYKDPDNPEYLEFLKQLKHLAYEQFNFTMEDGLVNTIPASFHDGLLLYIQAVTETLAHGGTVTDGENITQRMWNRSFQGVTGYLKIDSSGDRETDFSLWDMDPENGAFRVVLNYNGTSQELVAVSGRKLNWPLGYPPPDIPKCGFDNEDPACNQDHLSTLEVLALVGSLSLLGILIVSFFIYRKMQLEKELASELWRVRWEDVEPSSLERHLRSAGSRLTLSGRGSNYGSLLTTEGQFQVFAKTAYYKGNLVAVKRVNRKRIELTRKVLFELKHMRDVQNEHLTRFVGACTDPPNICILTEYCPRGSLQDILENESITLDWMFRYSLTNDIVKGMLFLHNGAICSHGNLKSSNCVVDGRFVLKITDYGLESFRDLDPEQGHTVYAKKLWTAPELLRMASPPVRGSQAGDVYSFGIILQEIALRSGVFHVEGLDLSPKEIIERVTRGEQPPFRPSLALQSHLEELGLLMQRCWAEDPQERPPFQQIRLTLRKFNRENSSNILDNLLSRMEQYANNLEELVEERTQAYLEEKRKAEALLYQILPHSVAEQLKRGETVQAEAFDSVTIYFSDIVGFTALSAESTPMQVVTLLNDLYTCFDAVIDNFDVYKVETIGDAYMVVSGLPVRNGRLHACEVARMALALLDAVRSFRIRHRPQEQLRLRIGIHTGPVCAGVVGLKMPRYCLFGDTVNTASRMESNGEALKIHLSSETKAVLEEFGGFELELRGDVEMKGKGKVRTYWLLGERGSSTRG
PfG6PD confirm – PfG6PD inhibition, single-dose confirmed; 2,400 compounds, 34% hits; recombinant PfGluPho, NADPH-diaphorase-resazurin fluorescence; shares compounds with PfGluPho inh; inhibition, % at 20 µM;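 active = inhibition of at least 50% at 20 µM in any single replicate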
Diaph ctr 10uM – inhibits diaphorase or oxidizes, flagging false PfG6PD hits; shares compounds with PfGluPho inh; diaphorase-coupled resazurin reduction, fluorescence, NADPH 10 uM; inhibition, % at 20 µM; 820 compounds, 39% hits;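 active = average inhibition reaching 50% or more with the compound at 20 µM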;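 also: resorufin red fluorescence formed as diaphorase reduces resazurin using NADPH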
Diaphorase 30uM – diaphorase inhibition or oxidation at 30 uM NADPH. Diaphorase/resazurin coupled assay, resorufin fluorescence. inhibition, % at 20 µM. shares compounds with PfGluPho inh. 820 compounds, 29% hits. AID 504863;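 active = inhibition averaging 50% or more, tested at 20 µM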
A number is an active result; n = inactive; x = no result shown. Only some compounds are listed: those with a hit (about 2% of all), similar ones and a draw of the others.

SMILES	Neddyl block	APOBEC3A inh	PfGluPho inh	GC-B act	A3G deaminase	GC-A act	PfG6PD confirm	others
CCOC(=O)[C@]12CCCCC/C=C\1N(Cc1ccc(OC)cc1)C(=O)[C@H]2CC(=O)NCc1cccs1	x	x	x	n	x	n	x
COc1ccccc1/C=N/NC(=O)CC(=O)Nc1ccc(Cl)c(Cl)c1	n	n	106.3	n	n	n	n
Clc1ccc2nc(-c3ccc4c(c3)OCO4)cn2c1	n	n	73.2	n	n	n	50.3	Diaph ctr 10uM=n;Diaphorase 30uM=n
NC(=O)C1CCN(CC(=O)Nc2ccccc2Sc2ccc(Cl)cc2)CC1	n	n	65.5	n	n	n	n
COC(=O)[C@]12C[C@H](CC(=O)NCc3cccs3)C(=O)N(Cc3ccco3)C1=C[C@H](C(C)C)O[C@@H]2C1CC1	x	x	x	n	x	n	x
O=C1CCN(c2ccccc2)N1	n	x	119.3	n	x	n	108.8	Diaph ctr 10uM=n;Diaphorase 30uM=n
O=C(CNC(=O)c1ccccc1)NCC(=O)OCC(=O)c1ccc([N+](=O)[O-])cc1	n	n	59.1	n	n	n	55.3	Diaph ctr 10uM=n;Diaphorase 30uM=n
O=C(Nc1ccc2c(c1)CCC2)c1cc2ccccc2o1	n	n	88.0	n	n	n	n
COc1cc(/C=N/n2c(-c3ccccc3)n[nH]c2=S)ccc1O	n	n	n	n	n	n	x
COc1ccc(N)cc1-n1c(C)ccc1C	n	n	78	n	n	n	n
O=C(Nc1nnc(S(=O)(=O)N2CCCC2)s1)c1cccc([N+](=O)[O-])c1	n	n	97.3	x	n	x	76.7	Diaph ctr 10uM=50.1;Diaphorase 30uM=n
Cc1nc2c(O)c3c(c(O)c2nc1C)C1C=CC3CC1	n	x	123.3	n	x	n	102.4	Diaph ctr 10uM=95.0;Diaphorase 30uM=89.2
Cc1ccc(OCCn2cc(/C=C3\C(=O)NN(c4ccccc4)C3=O)c3ccccc32)cc1	n	n	65	n	n	n	n
O=C1N2Cc3ccccc3C2CS(=O)(=O)N1Cc1ccccc1 (stereo unspecified)	x	x	x	n	x	n	x
C=CCn1c(=O)c2c3c(sc2n2c(Nc4ccccc4)nnc12)CCCC3	n	n	n	n	n	n	x
COC(=O)[C@H]1C[C@@]2(N3CCCCC3)c3ccccc3N(S(=O)(=O)c3ccccc3)[C@H]2N1	x	x	x	n	x	n	x
COc1cc(N)c2ncsc2c1	n	x	69.2	n	x	n	71.8	Diaph ctr 10uM=n;Diaphorase 30uM=n
C[C@@H]1CN([C@H](C)CO)C(=O)c2cc(NC(=O)Nc3ccccc3)ccc2O[C@@H](C)CCCCO[C@H]1CN(C)S(=O)(=O)c1ccc(F)cc1	x	x	x	n	x	n	x
CC(C)=CCC[C@@]1(C(=O)O)[C@@H]2C/C=C(\C)CC/C=C(\C)CC[C@H]1[C@]1(CC2)CO1	x	x	x	n	x	n	x
COc1ccc(-c2ccc(CCC(=O)O)o2)cc1	n	n	n	n	n	n	x
O=S(=O)(Nc1c(O)ccc2ccccc12)c1ccc(F)cc1	n	n	76	n	n	n	n
Cc1ccc2nc(-c3ccc4c(c3)NC(=O)CO4)cn2c1	n	n	104.0	n	n	n	n
COc1ccccc1N/C(=N/S(=O)(=O)c1ccc(Cl)cc1)c1ccccc1	n	n	n	n	n	n	x
CCOc1cc(/C=N/O)ccc1OCc1ccc(C)cc1	n	n	66.4	n	n	n	n
Oc1ccc(Nc2ccc3ccccc3c2)cc1	n	x	63	n	x	n	n
SMILES	Neddyl block	APOBEC3A inh	PfGluPho inh	GC-B act	A3G deaminase	GC-A act	PfG6PD confirm	others
O=C(CCn1nnc(-c2cccs2)n1)N1CCOCC1	x	x	x	n	x	n	x
Cc1cc(N=NC(=O)c2ccccc2O)c2ccccc2c1O	n	n	64	n	n	n	49	Diaph ctr 10uM=n;Diaphorase 30uM=n
O=C(Nc1cccc(Cl)c1)c1ccc(-n2cncn2)c([N+](=O)[O-])c1	n	n	60.7	n	n	n	n
O=C(NC1CC1(c1ccccc1)c1ccccc1)c1ccccc1 (stereo unspecified)	n	x	77	n	x	n	n
COC[C@@H](OC(C)=O)[C@H]1OCc2ccccc2[C@@H]1/C=C/c1ccccc1	x	x	x	n	x	n	x
CC1=C(C(=O)OCc2ccccc2)C(c2cccnc2)n2nnnc2N1 (stereo unspecified)	n	n	61.4	n	n	n	n
CCNC(=O)COC(=O)CCC(=O)c1ccc(F)cc1	n	n	n	n	n	n	x
COc1ccc(S(=O)(=O)Nc2ccc(O)c3ccccc23)cc1	n	n	n	n	n	n	x
CC(C)CN1C(=O)[C@@]2(CC(=O)N(C)C2c2ccccc2)c2cc(-n3cc(CO)nn3)ccc21 (stereo partly specified)	x	x	x	n	x	n	x
OC(COCC1COc2ccccc2O1)CN1CCN(c2ccccc2)CC1 (stereo unspecified)	n	n	n	n	n	n	x
CC(CCN1CCC(C(O)(c2ccccc2)c2ccccc2)CC1)Oc1cccc(C(F)(F)F)c1 (stereo unspecified)	x	x	x	n	x	n	x
COc1ccc(Cn2c(/C=C/c3ccccc3)nc3ccccc32)cc1	x	n	74	n	n	n	n
CCC[C@H]1[C@@H](OC(=O)NCc2ccc(C(F)(F)F)cc2)CC[C@@]23CCCN2C(=O)CCC[C@@H]13	x	x	x	n	x	n	x
CCOC(CCNC(=O)CCC(=O)Nc1ccc2nc(N3CCN(C)CC3)cc(C)c2c1)OCC	n	n	n	n	n	n	x
CCN(C[C@H]1[C@@H](c2ccc(C3=CCCC3)cc2)[C@H](CO)N1c1nc(C)c(C)s1)S(=O)(=O)c1ccccc1[N+](=O)[O-]	x	x	x	n	x	n	x
Cc1ccc(C2=CSC3=NCCN23)c(C)c1	n	n	62.5	n	n	n	n
N#Cc1c(/N=C/C=C/c2ccccc2)sc2c1CCCC2	n	n	60	n	n	n	n
Nc1c(C(=O)NCc2ccco2)sc2nc(N3CCOCC3)c3c(c12)CCCC3	n	n	66	n	n	n	n
NC(=Nc1cccc(F)c1)NC(=O)OCc1ccccc1	x	x	x	n	x	n	x
CCOC(=O)CNC(=O)CSc1nc(-c2ccc(OC)cc2)ns1	n	n	n	n	n	n	x
CC1(C)Cc2c(sc3nc4n(-c5ccccc5)c(=O)c(CCC(=O)O)nn4c(=O)c23)CO1	n	n	104	n	n	n	91	Diaph ctr 10uM=n;Diaphorase 30uM=n
C=CCNC(=O)c1sc(=S)n(-c2ccc(C(=O)OCC)cc2)c1N	n	n	68	n	n	n	n
C[C@@H]1CN([C@@H](C)CO)C(=O)c2cc(C#CC3CCCCC3)cnc2O[C@@H]1CN(C)S(=O)(=O)c1ccc(F)cc1	n	x	66	n	x	n	n
Cc1ccn2cc(-c3ccc(NS(=O)(=O)c4ccccc4)cc3)nc2c1	n	n	n	n	n	n	x
CCC(C)Nc1nc(C)nc2c1nnn2Cc1ccccc1 (stereo unspecified)	x	x	x	n	x	n	x
Cc1ccc(N(O)C(C)(C)C)cc1	n	x	71.9	n	x	n	n
Cc1ccc(NC(=O)c2ccc(-n3cccn3)c([N+](=O)[O-])c2)cc1C	n	n	77	n	n	n	n
